From PubChem BioAssay (EPA / NIEHS)
Records with an inconclusive call do not appear. Activity calls are given as the source filed them. The calls were made as follows: active = hit-call score of the fitted dose curve at least 0.9, where 1 is the maximum; inconclusive = response in the unintended direction; inactive = score below 0.9.

Experiment: ATG_XTT_Cytotoxicity: Cytotoxicity Assessment in the Attagene TRANS-FACTORIAL HepG2 Assay (AID 2283584);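 as to AC50: XTT signal for cell number as viability in transfected HepG2 cells; cells exposed to compound for 24 h before reading; active means loss of viability signal versus DMSO baseline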
Method in brief: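 Transfect HepG2 with GAL4-UAS reporter units, dose compound, incubate 24 h, then measure viable cell number by XTT. Fit concentration response against DMSO baseline.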

SMILES | outcome | AC50
O=[N+]([O-])c1ccc2c3c(cccc13)CC2 | inactive | 
O=C/C=C/c1ccccc1 | inactive | 
CCNc1nc(NC(C)(C)C)nc(SC)n1 | inactive | 
O=CC=O | inactive | 
COC(=O)Cc1ccccc1 | inactive | 
CCC[CH2][Sn]([CH2]CCC)([CH2]CCC)[O]C(=O)c1ccccc1 |  | 906 nM (active)
C(=NC1CCCCC1)=NC1CCCCC1 | inactive | 
C=CC#N | inactive | 
O=C(c1ccccc1)C(Cl)Cl | inactive | 
ClCc1ccccn1 | inactive | 
CCCCCCCCC(=O)NCc1ccc(O)c(OC)c1 | inactive | 
NC(=S)Nc1ccccc1 | inactive | 
ClC1=C(Cl)[C@]2(Cl)[C@H]3[C@H]([C@H]4C=C[C@H]3C4)[C@@]1(Cl)C2(Cl)Cl | inactive | 
Oc1ccc(-c2ccccc2)cc1 | inactive | 
COC(=O)c1sccc1S(=O)(=O)NC(=O)Nc1nc(C)nc(OC)n1 | inactive | 
Cl/C=C\C[N+]12CN3CN(CN(C3)C1)C2 | inactive | 
COP(=S)(OC)Oc1ccc(S(=O)(=O)N(C)C)cc1 | inactive | 
COS(=O)(=O)c1ccc(C)cc1 | inactive | 
Oc1c(I)cc(I)cc1I | inactive | 
CC(C)(c1ccc(OCC2CO2)cc1)c1ccc(OCC2CO2)cc1 (centres undefined) | inactive | 
CC(=O)c1cc(C(C)(C)C)cc2c1CCC2(C)C | inactive | 
CC1(C)CCC(Cc2ccc(Cl)cc2)C1(O)Cn1cncn1 (centres undefined) | inactive | 
BrCCBr | inactive | 
C[C@H]1O[C@@H](O[C@H]2[C@@H](O)C[C@H](O[C@H]3[C@@H](O)C[C@H](O[C@H]4CC[C@@]5(C)[C@H](CC[C@@H]6[C@@H]5CC[C@]5(C)[C@@H](C7=CC(=O)OC7)CC[C@]65O)C4)O[C@@H]3C)O[C@@H]2C)C[C@H](O)[C@@H]1O | inactive | 
